In PubChem BioAssay (NCI) one finds growth data, which are given here for eight compounds.

Some test systems named below: SR leukemia; RPMI-8226 leukemia; OVCAR-8 ovarian; OVCAR-4 ovarian; SK-OV-3 ovarian; IGROV1 ovarian; OVCAR-3 ovarian; HS 578T breast; NCI/ADR-RES ovarian; T-47D breast; BT-549 breast; MDA-MB-435 melanoma; SW-620 colon; MCF7 breast; HCT-116 colon; HCC-2998 colon; KM12 colon; MDA-MB-468 breast; OVCAR-5 ovarian.
Common to all, as to test: NCI-60 one-dose screen, 48 h (100 = growth as untreated, 0 = no growth, -100 = all killed)
Common to all, as to conditions: 10 µM unless noted

Each structure is given as a SMILES string. The panel holds about 83,000 compounds, 20% with a hit somewhere; the sample as a whole holds those more often.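 Step 1: grow cells in 96-well plates. Step 2: add test compound at a single concentration. Step 3: incubate 48 h. Step 4: record percent growth.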 A number with no mark means an inactive call. Activity calls are given as the source filed them. Rule for the calls: active = growth percent below 10; inactive = the rest.

Take `CCN(CC)CCOc1ccc(Nc2ncc3cc(-c4ccc(O)c(C#N)c4)c(=O)n(C)c3n2)cc1`: the growth is -8.11% (active) with SR leukemia; 65% in the experiment with RPMI-8226 leukemia; 92.8% with OVCAR-8 ovarian; 89.3% in the experiment with OVCAR-4 ovarian; 64.7% with SK-OV-3 ovarian; 46.9% with IGROV1 ovarian. Moreover, the growth with OVCAR-3 ovarian was 83.7%; with HS 578T breast, 76.5%; in the experiment with NCI/ADR-RES ovarian, 114%; with T-47D breast, 36.5%; with BT-549 breast it was 112%; with MDA-MB-435 melanoma it was 29.9%. In addition, the growth with SW-620 colon is 110%; with MCF7 breast, 16.8%; with HCT-116 colon it was 32.9%; in the experiment on HCC-2998 colon, 111%; in the experiment on KM12 colon, 72.4%; in the experiment with MDA-MB-468 breast, 63.5%.

Take `C#CCOc1ccc(/C=N/Nc2nc(-c3ccc(F)cc3)cs2)cc1OC`: the growth in the experiment on SR leukemia is 25.5%; in the experiment with RPMI-8226 leukemia it was 35.5%; in the experiment with OVCAR-8 ovarian it was 63.8%; with OVCAR-4 ovarian it was 65.6%; in the experiment with SK-OV-3 ovarian it was 88%; in the experiment on IGROV1 ovarian, 72.6%. Moreover, the growth is 71.2% with OVCAR-3 ovarian; 81.2% in the experiment with HS 578T breast; 32.2% in the experiment on NCI/ADR-RES ovarian; 35.4% in the experiment on T-47D breast; 24.5% in the experiment with BT-549 breast; 56.2% in the experiment on MDA-MB-435 melanoma. Besides, the growth is 86.7% in the experiment with SW-620 colon; 35.3% with MCF7 breast; 44.6% in the experiment with HCT-116 colon; 92.9% in the experiment with HCC-2998 colon; 59.9% in the experiment with KM12 colon.

For `COc1cc2oc(-c3cccc(C(=O)Nc4cccc([N+](=O)[O-])c4)c3)cc(=O)c2c(OC)c1OC`, the growth with SR leukemia was 55%; with RPMI-8226 leukemia it was 68.9%; in the experiment with OVCAR-8 ovarian, 5.89% (active); in the experiment with OVCAR-4 ovarian, -6.32% (active); in the experiment with SK-OV-3 ovarian, -9.46% (active); in the experiment with IGROV1 ovarian it was 22.1%. Besides, the growth with OVCAR-3 ovarian was 26.7%; in the experiment with HS 578T breast it was -5.03% (active); in the experiment with NCI/ADR-RES ovarian, -18.2% (active); in the experiment on T-47D breast it was 26.8%; with BT-549 breast it was -15.9% (active); in the experiment with MDA-MB-435 melanoma it was 39.4%. Further, the growth was 83.1% with SW-620 colon; 25.1% in the experiment on MCF7 breast; 25.2% in the experiment with HCT-116 colon; 32.6% with HCC-2998 colon; 47.9% with KM12 colon; 33% in the experiment with MDA-MB-468 breast.

On to `O=C(NN1C(=O)/C(=C/C=C/c2ccc([N+](=O)[O-])o2)SC1=S)c1ccc(Cl)cc1`, for which the growth with SR leukemia was 4.16% (active); with RPMI-8226 leukemia, -23.8% (active); in the experiment on OVCAR-8 ovarian, -78.2% (active); in the experiment on OVCAR-5 ovarian, -97.7% (active); in the experiment on SK-OV-3 ovarian it was -99.6% (active); with IGROV1 ovarian it was -92.9% (active). Moreover, the growth is -98% (active) in the experiment on OVCAR-3 ovarian; -18.4% (active) in the experiment on HS 578T breast; -91.2% (active) in the experiment with T-47D breast; -91.1% (active) with BT-549 breast; -86.2% (active) with MDA-MB-435 melanoma; -80.9% (active) in the experiment on SW-620 colon. For the same compound, the growth is -60% (active) in the experiment on MCF7 breast; -76.1% (active) in the experiment on HCT-116 colon; -96.2% (active) in the experiment on HCC-2998 colon; -93% (active) in the experiment with KM12 colon; -85.9% (active) in the experiment on MDA-MB-468 breast.

With `CC(=O)OCC1OC(OC2C(COC(C)=O)OC(n3cc(COc4ccc5ccc(=O)oc5c4)nn3)C(OC(C)=O)C2OC(C)=O)C(OC(C)=O)C(OC(C)=O)C1OC(C)=O` (stereo not drawn), the growth with SR leukemia is 98.1%; in the experiment on OVCAR-8 ovarian, 106%; with OVCAR-5 ovarian it was 112%; with OVCAR-4 ovarian, 115%; with SK-OV-3 ovarian, 109%; in the experiment with IGROV1 ovarian, 111%. Further, the growth was 113% with OVCAR-3 ovarian; 89.2% in the experiment on HS 578T breast; 99.9% in the experiment on NCI/ADR-RES ovarian; 103% in the experiment on T-47D breast; 101% with BT-549 breast; 101% in the experiment with MDA-MB-435 melanoma. For the same compound, the growth is 106% in the experiment on SW-620 colon; 90.9% in the experiment on MCF7 breast; 106% in the experiment on HCT-116 colon; 108% in the experiment with HCC-2998 colon; 103% with KM12 colon; 108% in the experiment on MDA-MB-468 breast.

As for `N#Cc1c(-c2ccc(Br)cc2)nc2n[nH]c(-c3ccc(Br)cc3)c2c1-c1ccc(F)cc1`, the growth in the experiment with SR leukemia was 80.7%; in the experiment with RPMI-8226 leukemia it was 72.7%; in the experiment on OVCAR-8 ovarian, 101%; in the experiment with SK-OV-3 ovarian, 72.7%; in the experiment with IGROV1 ovarian, 75.1%; in the experiment on OVCAR-3 ovarian, 106%. In addition, the growth in the experiment with NCI/ADR-RES ovarian is 97.2%; with T-47D breast, 74.6%; with BT-549 breast, 107%; with MDA-MB-435 melanoma, 102%; in the experiment on MCF7 breast, 78.7%; in the experiment with HCT-116 colon it was 95.3%. In addition, the results for the growth in the experiment on HCC-2998 colon, in the experiment on KM12 colon and in the experiment with MDA-MB-468 breast were 108%, 105% and 110%, respectively.

For `CN(C)CCCNC(=O)c1cc(NC(=O)c2cc(NC(=O)c3ccc(C#Cc4ccccc4)cc3)cn2C)cn1C`, the growth is -46.3% (active) in the experiment with SR leukemia; -0.647% (active) in the experiment with OVCAR-8 ovarian; 36.8% with OVCAR-5 ovarian; 43.6% with OVCAR-4 ovarian; 46.5% in the experiment on SK-OV-3 ovarian; 34.3% in the experiment on IGROV1 ovarian. Further, the growth is -2.81% (active) in the experiment on OVCAR-3 ovarian; 31.7% in the experiment on HS 578T breast; 56.6% with NCI/ADR-RES ovarian; -14.9% (active) in the experiment with T-47D breast; -15% (active) in the experiment on BT-549 breast; -63.3% (active) in the experiment with MDA-MB-435 melanoma. Also, the growth in the experiment with SW-620 colon is -12.9% (active); in the experiment with MCF7 breast it was -93.3% (active); in the experiment with HCT-116 colon, -92.4% (active); in the experiment with HCC-2998 colon it was -90.7% (active); with KM12 colon, -64% (active).

As for `COc1ccc(NC(=O)Cn2c3c(sc2=O)[C@H]2[C@@H](O)[C@@H](O)[C@H](O)[C@@H]2CS3)cc1`, the growth in the experiment on SR leukemia is 99.1%; with OVCAR-8 ovarian it was 103%; in the experiment on OVCAR-5 ovarian, 105%; in the experiment on OVCAR-4 ovarian, 106%; in the experiment with SK-OV-3 ovarian it was 107%; in the experiment with IGROV1 ovarian, 104%. In addition, the growth in the experiment on OVCAR-3 ovarian is 109%; in the experiment on HS 578T breast, 107%; with NCI/ADR-RES ovarian, 107%; with T-47D breast, 100%; with BT-549 breast, 110%; in the experiment with MDA-MB-435 melanoma, 101%. The growth is 105% in the experiment with SW-620 colon; 93.8% with MCF7 breast; 103% in the experiment on HCT-116 colon; 114% with HCC-2998 colon; 102% in the experiment on KM12 colon; 107% in the experiment on MDA-MB-468 breast.
